Measured values taken from PubChem BioAssay AID504941 (Broad Institute, 2011).
The whole screen tested about 1,200 compounds, of which about 170 (14%) were called active. No rule for the calls is given here. Not all results are given here. Measured potencies and affinities stand elsewhere.

Assay: twin-arginine translocation blockade, bacterial reporter – cherry-pick, set 2, plate reader, dose response (AID 504941)
Details: E. coli Tat transport reporter; series mostly up to 38 µM

| SMILES | outcome |
| --- | --- |
| COc1cc(/C=N/NC(=O)c2ccccn2)ccc1OC(=O)c1ccc(Br)cc1 | inactive |
| COc1ccc([N+](=O)[O-])cc1/C=N/NC(=O)Cc1ccccc1 | inactive |
| C=CCNC(=S)Nc1cccc2[nH]ncc12 | inactive |
| O=C(O)c1cn(-c2ccc(F)cc2)c2cc(N3CCNCC3)c(F)cc2c1=O | inactive |
| CN1C2CCC1CC(NS(=O)(=O)c1cc(Cl)c(Cl)cc1Cl)C2 (stereo not drawn) | inactive |
| CCCCSc1nc2c(c(=O)[nH]c(=O)n2C)n1CCc1ccccc1 | inactive |
| O=C(CCc1nc2ccccc2c(=O)[nH]1)OCC(=O)c1cccc(Cl)c1 | inactive |
| CCOc1ccc(S(=O)(=O)N2CCCCC2)cc1NC(=O)CN1C(=O)NC(CC)(c2ccccc2)C1=O (stereo not drawn) | inactive |
| COc1ccc(S(=O)(=O)N2CCOCC2)cc1NC(=O)c1ccc2c(c1)OCO2 | inactive |
| Cc1c(C)c2c(C)nn(-c3ccccc3)c2[nH]c1=O | inactive |
| CC(C)(C)c1nn2cnnc2n(/N=C/c2cccc3ccccc23)c1=O | inactive |
| CCOC(=O)c1c(N/C=C(\C#N)c2nc(-c3ccc(OC(C)=O)cc3)cs2)sc2c1CCC2 | inactive |
| CCc1nc2cc3sc(CC)nc3cc2s1 | inactive |
| CC(C)c1ccc(NC(=O)c2snc3ccc(Cl)cc23)cc1 | inactive |
| Cc1ccc(C(=O)Nc2nc(C)c(C(=O)Nc3ccc4c(c3)CCC4)s2)cc1 | inactive |
| Cc1ccc[n+](CC(=O)c2cc3ccccc3oc2=O)c1 | inactive |
| Cc1nc2scc(-c3ccccc3)c2c(=O)n1/N=C/c1ccco1 | inactive |
| Cc1ccc(-n2c3nc(=O)[nH]c(=O)c-3cc3c(C)nn(-c4ccccc4)c32)c(C)c1 | inactive |
| COc1ccc(-c2noc(CSc3nnc(-c4ccncc4)n3-c3ccc(F)cc3)n2)cc1OC | inactive |
| CCCCc1c(O)nc(SCC(=O)c2ccccc2)[nH]c1=O | inactive |
| CCN(CC)CCCn1c(C)cc2c(c1=O)C(c1cccc(Cl)c1)C(C#N)=C(N)O2 (stereo not drawn) | inactive |
| Cc1cc(Cl)ccc1NC(=O)CN1CCCC1 | inactive |

| SMILES | outcome |
| --- | --- |
| Cc1ccc(NC(=O)CN2CCN(c3ccccn3)CC2)c(Cl)c1 | inactive |
| O=C(CCCn1c(=O)[nH]c2ccsc2c1=O)N1CCCCC1 | inactive |
| CC(C)OC(=O)Cn1c(=O)oc2ccccc21 | inactive |
| O=C(C1CC(=O)N(C2CCCC2)C1)N1CCN(c2ccc(F)cc2)CC1 (stereo not drawn) | inactive |
| Nc1nc2ccc([N+](=O)[O-])c(N)c2s1 | inactive |
| CCCn1c(=N)c(S(=O)(=O)c2ccc(F)cc2)cc2c(=O)n3cccc(C)c3nc21 | inactive |
| CC(C)c1cc(C(N)=O)c(NC(=O)c2cccc(COc3ccc(Cl)cc3)c2)s1 | inactive |
| CCn1nc(-c2ccccc2)c2nc3ccccc3nc21 | inactive |
| C=C1CSc2nc(=O)c3c4c(sc3n21)CCCC4 | inactive |
| COc1ccc(C(CNC(=O)c2cc(SC)ccc2Cl)N(C)C)cc1 (stereo not drawn) | inactive |
| O=c1/c(=C/c2ccc(O)c([N+](=O)[O-])c2)sc2nc3ccccc3n12 | inactive |
| CCn1cc(C(=O)O)c(=O)c2cc(F)c(N3CCN(C(=S)NC(=O)c4ccc(F)c(F)c4)CC3)cc21 | inactive |
| Cc1ccnc(NC(c2cccnc2)c2ccc3cccnc3c2O)c1 (stereo not drawn) | inactive |
| Oc1c(Br)cc(C2N=C(c3ccccc3)NO2)cc1Br (stereo not drawn) | inactive |
| CCOC(=O)C1(c2nc(N)cs2)COC(=O)C1 (stereo not drawn) | inactive |
| COc1ccccc1-c1ccc(=O)n(CC(=O)Nc2ccc(C(=O)N3CCCC3)cc2)n1 | inactive |
| O=C(c1ccccc1)N1CCN(c2nc3ccc([N+](=O)[O-])cc3s2)CC1 | inactive |
| Nc1nc(NCC2CCCO2)nc(Nc2cccc(Cl)c2)c1[N+](=O)[O-] (stereo not drawn) | inactive |
| COc1ccc(CNC(=O)Cn2nnc(-c3ccc(NC(=O)C4CCCCC4)cc3)n2)cc1 | inactive |
| O=C(NCc1cccs1)Nc1cccc(Cl)c1 | inactive |
| Cc1ccc(NC(=O)c2ncn(CCCNCc3ccccn3)n2)cc1C | inactive |
| COc1ccc(CCNC(=O)CN2CCOc3ccccc32)cc1OC | inactive |

| SMILES | outcome |
| --- | --- |
| COc1ccc(N2CCN(C3CC(=O)N(c4ccc5c(c4)OCCO5)C3=O)CC2)cc1 (stereo not drawn) | inactive |
| Cc1ccc(O)c(C(=O)c2coc(=N)c(C(=O)NC(C)C)c2)c1 | inactive |
| C=CCNc1ccccc1S(=O)(=O)NCc1ccccc1 | inactive |
| O=C(Nc1ccc(Oc2ccccc2)nc1)C1CCCCN1Cc1ccc(OCCO)cc1 (stereo not drawn) | inactive |
| CCOc1ccc(Nc2nc3c(c(=O)[nH]2)CCCC3)cc1 | inactive |
| COc1ccc(/C=C/C(=O)Nc2ccccc2C(=O)O)cc1OC | inactive |
| NS(=O)(=O)c1ccc(CCNC(=O)Cc2ccc(S(=O)(=O)N3CCCC3)s2)cc1 | inactive |
| CC1COc2c(N3CCN(C)CC3)c(F)cc3c(=O)c(C(=O)O)cn1c23 (stereo not drawn) | inactive |
| CCn1cc(C(=O)O)c(=O)c2cc(F)c(N3CCN(C)CC3)cc21 | inactive |
| O=C(NC(Cc1ccccc1)c1nc2ccccc2[nH]1)c1ccc(Cl)c([N+](=O)[O-])c1 (stereo not drawn) | inactive |
| CCOC(=O)c1c(C)[nH]c(C(=O)N(C)Cc2cccc(OC)c2OC)c1C | inactive |
| COc1ccccc1NS(=O)(=O)c1cccc(N=C2N=C(N)c3ccccc32)c1 | inactive |
| CC(=O)Nc1sc(NC(=O)c2ccccc2)nc1-c1cccs1 | inactive |
| Cc1ccc(/C=N/NC(=O)c2ccc(Cn3cc([N+](=O)[O-])cn3)o2)cc1 | inactive |
| O=C(NCc1cccnc1)C(=O)NCC1OCCN1S(=O)(=O)c1ccc(F)cc1 (stereo not drawn) | inactive |
| COc1ccc(C(=O)OC(C)CN2CCN(C)CC2)cc1 (stereo not drawn) | inactive |
| Cc1ccc(-n2c(O)c(C=Nc3ccccc3-c3n[nH]c(=S)[nH]c3=O)c3ccccc3c2=O)cc1C | inactive |
| Cc1cc(NC(=O)c2ccc([N+](=O)[O-])cc2)n(C)n1 | inactive |
| COc1ccc(/C=C(/NC(=O)c2cccc([N+](=O)[O-])c2)C(=O)O)cc1 | inactive |
| O=C(NC(=S)NNC(=O)c1ccccc1O)c1ccccc1 | inactive |
| COCC(=O)Nc1nnc(Cc2ccc(OC)cc2)s1 | inactive |
| CC(Oc1cccnc1[N+](=O)[O-])C(=O)N1CCc2ccccc21 (stereo not drawn) | inactive |

| SMILES | outcome |
| --- | --- |
| Cc1nc(-c2cccc(S(=O)(=O)N3CCOCC3)c2)cs1 | inactive |
| CCN(CC)S(=O)(=O)c1cc(NC(=O)c2ccc(-n3cncn3)c([N+](=O)[O-])c2)ccc1C | inactive |
| COc1ccc(NC(=O)c2ccccc2[N+](=O)[O-])cc1OC | inactive |
| NC(=O)Cn1c(-c2nonc2N)nc2ccccc21 | inactive |
| CCCC(=O)Nc1ccc(NC(=O)c2ccccn2)cn1 | inactive |
| Cc1onc(-c2ccccc2)c1C(=O)Nc1nc(-c2cc(F)ccc2F)cs1 | inactive |
| Cc1onc(-c2c(F)cccc2Cl)c1C(=O)Nc1sc2c(c1C#N)CCC(C(C)(C)C)C2 (stereo not drawn) | inactive |
| Cc1ccccc1NC(=O)NCCN1C(=O)C2C3C=CC(C3)C2C1=O (stereo not drawn) | inactive |
| CCOC(=O)c1ccccc1NC(=S)N1CC(C)CC(C)C1 (stereo not drawn) | inactive |
| CCOC(=O)c1sc(Nc2nc3ccc(OC)cc3s2)cc1C | inactive |
| CCCn1c(N)c(C(=O)CSc2nnnn2-c2ccc(O)cc2)c(=O)n(C)c1=O | inactive |
| COC(=O)/C(=C/c1ccco1)NC(=O)c1ccccc1 | inactive |
| O=C1OCCN1C(=O)[C@H]1[C@H](c2ccc(Cl)cc2)C(c2ccccc2)=NN1c1ccccc1 | inactive |
| COc1cccc(-c2cc(=O)c3cc(NC(C)=O)ccc3[nH]2)c1 | inactive |
| Cc1c(NC2=NC3(CCCCC3)Cc3ccccc32)c(=O)n(-c2ccccc2)n1C | inactive |
| O=C(Nc1cccc(NC(=O)c2cccnc2)c1)c1ccccc1 | inactive |
| O=C1CN(S(=O)(=O)c2ccccc2C(F)(F)F)CCN1 | inactive |
| CCCOc1cccc(C(=O)Nc2ccc(Br)cc2F)c1 | inactive |
| COc1ccc(OC)c(NC(=O)c2cccnc2)c1 | inactive |
| Cc1nn(-c2ccccc2)c(C)c1NC(=O)COC(=O)c1ccc(Cl)c(S(N)(=O)=O)c1 | inactive |
| CNC(=S)N1CCN(c2c(F)cc3c(=O)c(C(=O)O)cn(C4CC4)c3c2OC)CC1C (stereo not drawn) | inactive |
| COc1cc(C(=O)Oc2cc(C)cc(C)c2)cc(OC)c1OC | inactive |

| SMILES | outcome |
| --- | --- |
| Cc1ccc(C2CC(c3ccccc3)n3ncnc3N2)cc1 (stereo not drawn) | inactive |
| COc1cc(OC)cc(C(=O)NC2CC(C)(C)NC(C)(C)C2)c1 | inactive |
| Cc1ccccc1NC(=O)CCN1CCN(CCO)CC1 | inactive |
| CN(Cc1cn[nH]c1-c1ccc(-c2ccccc2)cc1)CC1CCOCC1 | inactive |
| Cc1ccc(Cn2c(=O)oc3ccccc32)cc1 | inactive |
| O=C(NCc1cccs1)c1cccnc1C(=O)O | inactive |
| COc1cc(/C=C(\C#N)c2nn(CCO)c(N)c2C#N)cc(OC)c1OC | inactive |
| CCN(CC(=O)NCc1ccc(F)cc1)CC(=O)Nc1ccc(S(=O)(=O)N2CCCC2)cc1 | inactive |
| O=C(CSc1nc2ccccc2c(=O)n1CCCN1CCOCC1)Nc1ccc2c(c1)OCO2 | inactive |
| CC1CCN(C(=O)C2(NC(=O)Nc3cccc(F)c3)CCCCC2)CC1 | inactive |
| Cc1nc(SCc2nc3ccccc3[nH]2)c2oc3ccccc3c2n1 | inactive |
| Nc1ccc(C(=O)Nc2nc3ccccc3s2)cc1 | inactive |
| COCc1cc(C)n(CC(=O)NC(C)c2ccccc2)c(=O)c1C#N (stereo not drawn) | inactive |
| COc1ccc(S(=O)(=O)Nc2nc3c(s2)CCCC3)cc1 | inactive |
| CCCCOCC1CN(c2ccccc2)C(=O)CS1 (stereo not drawn) | inactive |
| Cc1ccc(NC(=O)COC(=O)CCC(=O)c2cccs2)c(C)c1 | inactive |
| Cc1ccc(C)c(NC(=O)CCN2CCc3ccccc3C2)c1 | inactive |
| COc1ccc(N(CC(=O)NCc2ccc(Cl)cc2)S(=O)(=O)c2ccccc2[N+](=O)[O-])c(OC)c1 | inactive |
| Cc1cc(C)nc(SC(C)C(=O)N/N=C/c2cccs2)n1 (stereo not drawn) | inactive |
| Cc1ccc(C(=O)c2cnc3ccccc3c2-c2ccccc2)cc1 | inactive |
